What was measured:
Assay in all cases: PBM binding z-score (relative to random genomic background probes); higher = stronger binding; sequences stand for … in GC…GCGATTGACAGCGTAGAATGAAGG
[1] = system: PPARg:RXRa DBDmut IVT, anti-RXR (DBD mutation: RXRa K156A/R161A, NR concentration 270 nM, RXRa partner concentration 90 nM)
Method in brief: (§1)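 Ligand-free nuclear receptor dimers were applied to custom Agilent 4×180K protein-binding microarrays whose double-stranded probes carried direct-repeat seeds, single-nucleotide variants, half-site ablations and random human genomic background sequences in 34-nt variable regions. Incubation lasted 1 h. Binding z-scores were computed against the random background probes from regression-normalized fluorescence.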

[2] = system: PPARg:RXRa IVT, anti-PPARg (NR concentration 270 nM, RXRa partner concentration 90 nM)
Method in brief: as §1

[3] = system: PPARg DBDmut:RXRa IVT, anti-PPARg (DBD mutation: PPARg1 K132A/R137A, NR concentration 270 nM, RXRa partner concentration 90 nM)
Method in brief: as §1

[4] = system: PPARg DBDmut IVT, anti-PPARg (DBD mutation: PPARg1 K132A/R137A, NR concentration 270 nM)
Method in brief: as §1

[5] = system: PPARg homodimer (NR concentration 180 nM)
Method in brief: as §1

[6] = system: PXR:RXRa (NR concentration 270 nM, RXRa partner concentration 90 nM)
Method in brief: as §1

[7] = system: PXR homodimer (NR concentration 270 nM)
Method in brief: as §1

[8] = system: RARa:RXR (NR concentration 270 nM, RXRa partner concentration 90 nM)
Method in brief: as §1

[9] = system: RARa homodimer (NR concentration 270 nM)
Method in brief: as §1

[10] = system: RARb:RXRa (NR concentration 270 nM, RXRa partner concentration 90 nM)
Method in brief: as §1

| Sequence | PBM binding z-score [1] | PBM binding z-score [2] | PBM binding z-score [3] | PBM binding z-score [4] | PBM binding z-score [5] | PBM binding z-score [6] | PBM binding z-score [7] | PBM binding z-score [8] | PBM binding z-score [9] | PBM binding z-score [10] |
| --- | --- | --- | --- | --- | --- | --- | --- | --- | --- | --- |
| AGAATGAGGTTATTAAGATCCGGGAATTGCGGTC | 2.93 | 2.17 | 0.655 | 0.352 | 1.11 | 0.959 | 0.153 | 1.28 | -0.0311 | 1.48 |
| CCTCGGAGGACAGAAGGTCTGAGCTGTCCGCTTT | 0.154 | -0.94 | -1.16 | -2.11 | -0.0745 | -0.674 | -0.886 | -0.544 | -0.761 | 0.519 |
| CGTCAAAGTTCAAGGTACCGTAACAGAAAGCAGC | 0.47 | 1.61 | 0.0848 | 0.822 | 2.35 | 3.99 | 2.46 | 3.45 | 0.789 | 5.08 |
| CCTTACGGGTCACTGACAGTTTATAGCATTTGGA | 3.68 | 3.57 | 0.77 | 0.36 | 2.21 | 4.38 | 0.495 | 4.35 | 1 | 3.9 |
| CAAGACAGGTGAGAAGGTAACTCAGCCTCGATTA | 0.761 | 1.21 | -0.174 | -0.268 | 0.64 | 0.215 | 0.678 | 0.355 | 0.384 | 0.867 |
| CCGACTGGGGCAAGGTGACCATAACGCACAGCCA | 2.69 | 3.79 | -0.323 | -0.812 | 0.0642 | -0.346 | -0.578 | -0.0197 | -0.0269 | 1.14 |
| CCTTACGGGTCAAGGTGATAGCACGGGTGGTACG | 1.85 | 3.49 | -0.115 | -0.375 | 1.63 | 2.89 | -0.103 | 3.84 | 0.455 | 4.11 |
| TCATATACGTAATACAGGTGAAAGTCGGCATCTA | 2.77 | 1.63 | 0.572 | 1.29 | 1.17 | 0.689 | 0.477 | 0.982 | 1 | 0.727 |
| CCTACTGGGCCAAGGTCAATGATCAGTCAAAGCA | 3.63 | 4.57 | -0.437 | -1.01 | 1.4 | 2.51 | 0.323 | 2.81 | 0.147 | 3.27 |
| TCTGCTAGGTCAGTTGTTCAGCTAACGAGCTGCC | 2.38 | 2.46 | -0.0117 | 0.257 | -0.0463 | 0.0123 | -1.04 | 0.419 | -1.19 | 3.15 |
| GCTATTAGTTGAAAGGGCAACTGAATGATTCTCG | 0.54 | 1.04 | 0.18 | 0.595 | 1.34 | 0.933 | 0.252 | 1.68 | 0.584 | 2.1 |
| AGAATGAGGTTATTAAGATCAGCGAATTGCGGTC | 3.16 | 2.5 | 0.614 | 0.292 | 0.609 | 1 | 0.607 | 1.22 | 0.18 | 1.27 |
| TAGCCTAGGTCATGCGGGCCATTATAGTGTCGGC | 2.07 | 2.84 | 0.0501 | -0.158 | 0.864 | 1.97 | 0.0749 | 2.7 | -0.379 | 3.69 |
| TAGTCTAGGTCATTCAGGGGCCAGTATAGAAAGC | 5.32 | 5.97 | 1.69 | 1.74 | 2.29 | 2.53 | 0.48 | 3.32 | 0.639 | 3.73 |
| AGAATGACGTTATTAAGATCAGGGAATTGCGGTC | -0.6 | -0.306 | 0.0629 | 0.222 | -0.803 | -0.327 | -0.378 | -0.472 | -0.0308 | -0.451 |
| CCGACTGGGGCAAAAGTTACCATACTCAGTACGA | 4.08 | 3.59 | -0.127 | -0.288 | 0.506 | -0.414 | -0.137 | -0.0334 | -0.135 | 0.202 |
| GGAACGAGCGCAAGTTGATAGCAGAGTTTGATGG | -0.621 | -0.838 | -2.04 | -1.98 | -1.77 | -0.63 | -0.349 | -1.15 | -1.13 | -0.612 |
| TCTAGTTAGTCACGGAGGTCACACACGACGGGTA | 1.76 | 2.1 | 1.18 | 0.869 | 2.2 | 4.09 | 1.01 | 4.71 | 1.62 | 3.26 |
| TCATATAGGTAAATGCTAGGTCAAAGTCCGATCT | 4.1 | 3.27 | 0.472 | 1.99 | 1.7 | 1.98 | 1.11 | 2.7 | 1.22 | 1.88 |
| CGTGCTAGGTCATGGTCAGCTAATCTACAGTATG | 4.45 | 4.25 | 0.168 | -0.51 | 1.36 | 1.5 | -0.399 | 2.51 | -0.32 | 3.94 |
| TCATATAGGTAAAGGTGAAAGTGGAACGATATGA | 3.98 | 4.19 | 1.25 | 1.26 | 1.46 | 1.17 | 0.224 | 2.26 | 0.548 | 2.13 |
| CCTATCAGTTGACCATAAGGGCAACCGAAGCTCG | -0.0435 | 0.067 | -0.241 | 0.0861 | 1.5 | 0.754 | 0.186 | 1.14 | 0.698 | 1.6 |
| AATACAGGGTCACTATGCCAGAGTAGGTACGAAT | 3.26 | 4.74 | 1.77 | 1.8 | 1.62 | 2.9 | 0.523 | 3.67 | 1.11 | 4.01 |

— the supplement of paper PMC6555819
